Structures are written as SMILES. About 6,000 (1.7%) of roughly 350,000 compounds were called active. Not shown: some 5% with an inconclusive outcome. Shown is part of a subset that was picked to be rich in actives. Values without a mark were called inactive. Cut-off read from the data, not from the text of the source: active = CPE inhibition above about 20% (passing the limit was not always enough); inconclusive = no clear call, values can overlap the other calls; tested in BHK-21 cells.

This experiment is described as follows: protection of cells from dengue 2 killing – plate reader, single concentration, primary screen (AID 651640).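 Note: 0% = median of neutral control wells and 100% = median of positive control wells.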 The conditions noted are these: DENV2-infected cells, cytopathic effect rescue, at 9.99 µM, active compounds read high.
In the case of `O=C(CN1CCOCC1)Nc1ccccc1`, the CPE inhibition is 1.83%. For `CO[C@H]1CN(C)C(=O)c2ccc(NS(=O)(=O)c3ccccc3)cc2OC[C@@H](C)N(Cc2nccs2)C[C@@H]1C` the value was -6.98%; for `CN1c2ccc(-c3ccc(C#N)cc3)cc2[C@@H]2[C@@H](CCN2C(=O)C2CCCCC2)[C@H]1CO`, -20.7%. In the case of `CO[C@H]1CN(C)C(=O)c2ccc(NC(=O)c3nc4ccccc4s3)cc2OC[C@H](C)N(Cc2cccnc2)C[C@@H]1C` it was 3.73%; in that of `CCCN1[C@H](C(=O)N2CCOCC2)[C@@H](CO)[C@@H]2Cn3c(ccc(/C=C/c4ccccc4)c3=O)[C@@H]21`, 14.1%; in that of `CCCC(=O)Nc1ccc2c(c1)OC[C@H](C)N(C(=O)CC)C[C@H](C)[C@@H](OC)CN(C)C2=O`, 25.3% (active). Take `O=C(C[C@@H]1C[C@H]2c3cc(NS(=O)(=O)c4ccc(F)cc4)ccc3O[C@H]2[C@H](CO)O1)NC1CCCC1`: the CPE inhibition is -5.59%.

Consider `N#Cc1ccc(-c2ccc([C@@H]3[C@H]4CNC[C@@H]3N4Cc3cc(F)ccc3F)cc2)cc1`, for which the CPE inhibition was -0.209%. For `O=C(Nc1cccc(Cl)c1)N1C[C@@H]2[C@H](c3ccccc31)[C@H](CO)N2Cc1ccncc1` the value was -4.1%; for `C[C@H](CO)N1C[C@H](C)[C@@H](CN(C)C(=O)c2ccccc2)OCCCC[C@H](C)Oc2ccc(NC(=O)c3ccccc3)cc2C1=O`, 13.1%.

Regarding `O=C(NCc1cc(F)cc(C(F)(F)F)c1)C1CCC(=O)N(C2CCCC2)C1` (centres undefined), the CPE inhibition is 0.846%. In the case of `COCC#Cc1ccc2c(c1)O[C@H](CN(C)C(=O)CN(C)C)[C@@H](C)CN([C@H](C)CO)S2(=O)=O` it was -5.36%; in that of `CC1C(=O)N(Cc2cn(Cc3ccco3)nn2)CCS(=O)(=O)N1Cc1ccc(-c2cccc(CO)c2)cc1` (centres undefined), -5.64%.

In the case of `Cc1ccc(S(=O)(=O)NCC[C@@H]2CC[C@H](NC(=O)CC3CC3)[C@H](CO)O2)cc1`, the CPE inhibition is -2.24%. In the case of `O=C(NC[C@H]1[C@@H](c2ccccc2)[C@H](CO)N1CC1CC1)c1cccnc1` it was -7.73%. In the case of `COc1ccc(NC(=O)Nc2ccc3c(c2)OC[C@@H](C)NC[C@@H](C)[C@H](OC)CN(C)C3=O)cc1` it was -3.84%; in that of `Nc1[nH]c(C(=O)c2ccc(Br)cc2)c(-c2ccc3c(c2)OCO3)c1C(=O)NCCc1c[nH]c2ccccc12`, 9.1%. In the case of `CC(C)NC(=O)N1C[C@@H]2[C@H](c3ccccc31)[C@@H](CO)N2Cc1ccc(Cl)cc1` it was 47.3% (active); in that of `CCC(=O)N1CCCCN2[C@H](C1)[C@@H](c1ccc(/C=C/c3ccccc3)cc1)[C@@H]2CO`, -4.84%; in that of `C[C@@H]1CN([C@H](C)CO)C(=O)c2cc(NC(=O)C3CCCCC3)ccc2O[C@@H]1CN(C)CC1CCCCC1`, 22.8% (active). As to `C[C@@H]1CN([C@H](C)CO)C(=O)c2cc(C#Cc3cccnc3)cnc2O[C@@H]1CN(C)Cc1ccc(F)cc1`, the CPE inhibition was -0.76%. For `COCC(=O)N1[C@H](CO)[C@H](c2ccccc2-c2ccc(C)cc2)[C@@H]1C#N` the value was -2.92%; for `OC[C@H]1[C@H](c2ccc(-c3cccnc3)cc2)[C@H]2CN(Cc3ccccn3)CCCCN21`, 3.13%; for `C[C@@H]1CN([C@H](C)CO)C(=O)c2cc(NC(=O)NC3CCCCC3)ccc2O[C@H]1CN(C)C(=O)Nc1ccccc1`, 1%.

`CC(C)NC(=O)N[C@H]1CC[C@H](CC(=O)NC2Cc3ccccc3C2)O[C@H]1CO`: the CPE inhibition is -2.08%. Consider `COc1cccc(C(=O)N2C[C@@H]3[C@H](c4ccccc42)[C@H](CO)N3Cc2ccccc2F)c1`, for which the CPE inhibition is 6.58%. For `C[C@@H]1CN([C@@H](C)CO)S(=O)(=O)c2ccc(C#CCC3CCCC3)cc2O[C@@H]1CN(C)C` the value was -3.23%; for `C[C@@H]1CN([C@@H](C)CO)C(=O)c2cc(-c3cncnc3)cnc2O[C@@H]1CN(C)Cc1ccncc1`, 15%; for `C/C=C/c1ccc([C@@H]2[C@@H](CO)N(C(=O)c3ccccc3)C23CN(C(C)=O)C3)cc1`, 70.8% (active). In the case of `COc1ccc(S(=O)(=O)N(C)C[C@H]2Oc3c(NC(=O)CCCCCC(=O)Nc4ccccc4N)cccc3C(=O)N([C@H](C)CO)C[C@H]2C)cc1` it was -2.7%; in that of `C[C@H](O)C#Cc1ccc([C@@H]2[C@@H](CO)N3CCCCN(C(=O)c4ccncc4)C[C@@H]23)cc1`, -16.7%; in that of `COc1ccc(NC(=O)N(C)C[C@H]2OCCCC[C@H](C)Oc3ccc(NC(=O)NC4CCCCC4)cc3C(=O)N([C@@H](C)CO)C[C@@H]2C)cc1`, 76.4% (active). In the case of `C/C=C/c1cnc2c(c1)C(=O)N([C@@H](C)CO)C[C@@H](C)[C@@H](CN(C)C(=O)c1cnccn1)O2` it was 2.38%. As for `C/C=C(\C)C(=O)NCCN1C2=NC[C@H](Cc3ccc(O)cc3)N2C[C@@H]1Cc1ccc(OC)cc1`, the CPE inhibition is 77.3% (active). In the case of `Cc1ccc(S(=O)(=O)N[C@H]2C=C[C@@H](CC(=O)NCCc3ccncc3)O[C@@H]2CO)cc1`, the CPE inhibition was -2.51%. In the case of `Cc1noc(C)c1NC(=O)Nc1ccc2c(c1)C(=O)N([C@@H](C)CO)C[C@H](C)[C@H](CN(C)Cc1ccc(C(=O)O)cc1)OCCCC[C@@H](C)O2` it was -4.14%; in that of `O=C(OCc1ccccc1)N1CCC2CC1c1ccc(-c3ccc4c(c3)OCO4)cc12` (centres undefined), 59.5% (active); in that of `COc1ccc(CN(C)C[C@@H]2Oc3ccc(NC(=O)Nc4ccc(OC)cc4)cc3C(=O)N([C@H](C)CO)C[C@H]2C)cc1`, -3.17%.

For the compound `CCNC(=O)[C@@H]1[C@@H](CO)[C@@H]2Cn3c(ccc(C4=CCCCC4)c3=O)[C@@H]2N1Cc1ccccc1F`, the CPE inhibition was 2.99%. As for `COc1ccc(C(=O)N2C[C@@H]3[C@H](c4ccccc42)[C@H](CO)N3Cc2ccc3c(c2)OCO3)cc1`, the CPE inhibition is -6.95%.

On to `N#Cc1c(-c2ccccc2)nc(SCc2cccc(C(F)(F)F)c2)[nH]c1=O`, for which the CPE inhibition was -3.77%. For `O=C(CN1CCOCC1)N1CCCCN2[C@@H](CO)[C@H](c3ccc(-c4ccccc4)cc3)[C@@H]2C1` the value was -4.15%; for `O=C(CN1CCOCC1)N1C[C@@H]2N[C@H](C1)C2c1ccc(-c2ccncc2)cc1` (some centres undefined), -7.01%.

As to `O=C1CCC/C=C/C[C@@H](CC(=O)N(CCO)Cc2ccccc2)C(=O)NC[C@H](c2ccccc2)O1`, the CPE inhibition is 85.4% (active). For `C[C@H](O)C#Cc1cnc2c(c1)C(=O)N([C@H](C)CO)C[C@@H](C)[C@@H](CN(C)C(=O)Nc1ccc(C(F)(F)F)cc1)O2` the value was -2.9%; for `CN(C)CC#Cc1ccc([C@H]2[C@H]3CN(C(=O)c4cccc(F)c4)CC(=O)N3[C@H]2CO)cc1`, 0.131%; for `COc1ccc2c3c([nH]c2c1)[C@@H](CO)N(Cc1cc(F)ccc1F)CC31CCN(C(=O)C2CCC2)CC1`, 8.85%.

On to `CC(=O)N1[C@H](CN(CC2CCC2)C(=O)CN(C)C)[C@@H](c2ccccc2)[C@@H]1CO`, for which the CPE inhibition was -6.71%. For `C[C@@H]1CN([C@@H](C)CO)S(=O)(=O)c2ccc(Br)cc2O[C@@H]1CN(C)C(=O)CN(C)C` the value was 2.66%. Consider `CCCNC(=O)C1(C)CCCN(Cc2cccc(C(F)(F)F)c2)C1` (centres undefined), for which the CPE inhibition is 10.8%.

With `COc1ccc(S(=O)(=O)N[C@H]2C=C[C@@H](CC(=O)O)O[C@@H]2CO)cc1`, the CPE inhibition was -1.75%. In the case of `Cc1ccc(S(=O)(=O)N(Cc2cccc([N+](=O)[O-])c2)C(=O)N2CCN(C)CC2)cc1` it was 56.8% (active). For `CC(=O)N1[C@H](CN(C)S(=O)(=O)c2ccccc2)[C@H](c2ccccc2)[C@@H]1CO` the value was 15.4%; for `O=C(C[C@@H]1CC[C@H]2[C@@H](COC[C@H](O)CN2S(=O)(=O)c2ccccc2)O1)NCCN1CCCC1`, -4.25%; for `COc1ccc2c3c(n(C)c2c1)[C@@H](CO)N(C(=O)c1ccc(F)cc1)CC31CN(C(=O)c2ccc(F)cc2)C1`, 2.03%. In the case of `COc1ccccc1CCNC(=O)CN1C(=O)NC2(CCCC2)C1=O` it was -7.14%; in that of `C[C@H](CO)N1C[C@H](C)[C@@H](CN(C)C(=O)C2CC2)Oc2ncc(-c3cccc(C#N)c3)cc2C1=O`, -9.11%; in that of `N#Cc1c(NC(=O)c2ccc(N3CCOCC3)c([N+](=O)[O-])c2)sc2c1CCCC2`, 46.3% (active).

As to `C[C@@H]1CN([C@H](C)CO)C(=O)Cc2cc(NC(=O)Nc3ccccc3)ccc2O[C@@H]1CN(C)Cc1ccc(C(F)(F)F)cc1`, the CPE inhibition was -6.47%. `C[C@@H]1CCCCO[C@@H](CN(C)S(=O)(=O)c2cn(C)cn2)[C@H](C)CN([C@H](C)CO)C(=O)c2cc(NS(=O)(=O)c3ccc(Cl)cc3)ccc2O1`: the CPE inhibition was 3.2%. In the case of `O=C(NCc1ccccc1)[C@@H]1CCCN1C(=O)[C@H]1CCCN1C(=O)c1cccc(Cl)c1` it was -9.03%; in that of `O=C(C[C@H]1CC[C@H]2[C@@H](COC[C@H](O)CN2Cc2nccs2)O1)NCc1ccc(Oc2ccccc2)cc1`, 3.47%; in that of `O=C(NCc1cc(C(F)(F)F)cc(C(F)(F)F)c1)C1CC(c2cccc(F)c2)=NO1` (centres undefined), 23.7% (active). Regarding `COC(=O)CN1C(=O)[C@H]2[C@@H](/C=C/c3ccccc3)N3C(=O)CN(CC4CC4)C(=O)[C@@]3(Cc3ccccc3)[C@H]2C1=O`, the CPE inhibition was 51% (active). Turning to `Fc1ccc(-c2csc(-c3ccc(C4SCCS4)cc3)n2)cc1F`, the CPE inhibition was 38.4% (active).

In the case of `c1ccc(-c2ccc(C3[C@@H]4CN(Cc5cccnc5)C[C@H]3N4)cc2)cc1` (some centres undefined), the CPE inhibition was -24.3%.

Take `C[C@H](NC(=O)C[C@H]1CC[C@H]2[C@@H](COC[C@H](O)CN2C(=O)Nc2cc(Cl)cc(Cl)c2)O1)c1ccccc1`: the CPE inhibition is -1.1%. In the case of `COc1ccc(C2(C)NC(=O)N(CC(=O)c3ccc4c(c3)OCO4)C2=O)cc1` (centres undefined) it was 53.4% (active); in that of `O=C([C@@H]1[C@@H](CO)[C@@H]2Cn3c(ccc(-c4cncnc4)c3=O)[C@@H]2N1C(=O)C1CCC1)N1CCCCC1`, -0.056%.

These data come from PubChem BioAssay AID651640 (Broad Institute, 2012).
